# Data from PubChem BioAssay (Tox21).
# Results filed as inconclusive are left out. The source made the active and inactive calls. Calls come from the whole dose curve; as a rule, active = well fitted cell-killing curve with a large enough effect in the repeat runs; inconclusive = weak or mixed curves, or effect the other way; inactive = flat fitted curve, though single readings scatter.
# Experiment: qHTS RealTime-Glo MT Cell Viability Assay in HepG2 cells - 0 hour (AID 1224889); note: nearly all actives have a fitted effect of over 50% in size
# Settings: RealTime-Glo luminescence; series mostly up to 76.8 µM
# From the text: U.S. Tox21 Program National Center for Advancing Translational Sciences [NCATS] NIH Chemical Genomics Center [NCGC] U.S. Environmental Protection Agency [EPA] National Institutes of Environmental Health Sciences [NIEHS] National Toxicology Program [NTP] U.S. Food and Drug Administration [FDA] Tox21 Assay Overview: Measure of cell viability is critical in the cell-base assay. Analysis of cell viability is necessary for the characterization of cell responses to cytotoxic drugs and environmental stress. A RealTime-Glo MT Cell Viability Assay to monitor cell viability in real time of continues cell culture during 40 hours of compound treatment was used to screen Tox21 10K library compounds in HepG2 cells. The RealTime-Glo MT Cell Viability Assay is a nonlytic, homogeneous, bioluminescent method to measure cell viability in real time using a simple, plate-based method. The assay involves adding NanoLuc luciferase and a cell-permeant prosubstrate to cells in culture. Viable cells reduce the proprietary prosubstrate to generate a substrate for NanoLuc luciferase. This substrate diffuses from cells into the surrounding culture medium, where it is rapidly used by the NanoLuc Enzyme to produce a luminescent signal. The signal correlates with the number of viable cells, making the assay well suited for cytotoxicity studies.
# Tox21 Assay Protocol Summary: The mixture of HepG2 cell suspension and reagents were dispensed at 600cells/6 ul/well in 1536-well tissue culture treated black solid bottom plates using a Multidrop dispenser. After the assay plates were incubated at a 37 C/5% CO2 incubator for 5 hours, 23 nL of compounds dissolved in DMSO, positive and negative controls was transferred to the assay plate by a pintool work station. The plates were incubated at 37 C for 40 hours. The luminescence intensity were measured at 0h, 8h, 16h, 24h, 32h and 40h time points using ViewLux plate reader during compound treatment.
# % is set by controls: 0 for no effect and ±100 for the full control effect.
Compound,outcome,"activity change, negative = cytotoxicity"
CC(C)(C)C(=O)Cl,inactive,
Cc1cccc2sc3nncn3c12,inactive,
ClC(Cl)(Cl)Cl,inactive,
CCOP(=O)(CN(CCO)CCO)OCC,inactive,
N=C(N)[Se],inactive,
CC(Cc1ccccc1)NCCCCl (stereo not given),inactive,
O=C(Cl)c1ccccc1,inactive,
O=C1C2CC=CCC2C(=O)N1SC(Cl)(Cl)Cl (stereo not given),inactive,
C=CC(=O)OCCN(C)C,inactive,
ClC1=C(Cl)C2(Cl)C(CBr)CC1(Cl)C2(Cl)Cl (stereo not given),inactive,
BrCc1ccc(Br)cc1,inactive,
CCCCCCCC(=O)Cl,inactive,
Cc1ccc(-c2nc3ccc(C)cn3c2CC(=O)N(C)C)cc1,inactive,
CNC(=O)Oc1ccccc1C(C)C,inactive,
CN(CCO)CCO,inactive,
N#CN,inactive,
CCCCCCC(=O)CCCCCC/C=C/C[C@@H](O)[C@H](O)[C@@](N)(CO)C(=O)O,,3.64% [at 15.8 µM] (inactive)
CC(C)NCC(O)c1ccc([N+](=O)[O-])cc1 (stereo not given),inactive,
CCCCCCC1CCOC1=O (stereo not given),inactive,
CCOP(=S)(OCC)Oc1ccc(Cl)cc1Cl,inactive,

Compound,outcome,"activity change, negative = cytotoxicity"
CN(C)C1CCCCC1,inactive,
N#CC(Br)(Br)C(N)=O,inactive,
O=C1CC(=O)NC(=O)N1,inactive,
CCN[C@H](C)Cc1cccc(C(F)(F)F)c1,inactive,
CC(O)CCl (stereo not given),inactive,
N[C@@H]1C[C@H]1c1ccccc1,inactive,
COc1ccc(C=O)cc1O,inactive,
Cc1ccc2cc(C)ccc2c1,inactive,
OCC(Cl)CCl (stereo not given),inactive,
Cl/C=C/CCl,inactive,
CCOC(=O)c1ncn2c1CN(C)C(=O)c1c(I)cccc1-2,inactive,
C=CCN1CC[C@]23CCCC[C@H]2[C@H]1Cc1ccc(O)cc13,inactive,
Cn1c(CCCC(=O)O)nc2cc(N(CCCl)CCCl)ccc21,inactive,
CON(C)C(=O)Nc1ccc(Br)cc1,inactive,
CCCC[N+](=O)[O-],inactive,
CC1N=C(N)OC1c1ccccc1 (stereo not given),inactive,
c1cncc([C@@H]2CCCCN2)c1,inactive,
CS(=O)(=O)Cl,inactive,
C[C@@H](N)[C@@H](O)c1ccccc1,inactive,
NC1(c2ccccc2)CCCCC1,inactive,
